Data taken from the supplement of paper PMC10849652.
About 7,900 targets were measured; listed, in parts, are those with a hit and a random draw of the rest. About 0.6% of all pairs of compound and target were hits. Values without a mark were called inactive.

Tests used:
Experiment in all cases: log2 fold change, soluble protein after heating vs DMSO (PISA); higher = thermal stabilisation; K562 cells, 10 uM, 30 min; active = over 0.2 and 3.5 SD of the protein, either way, in both replicates (recomputed)
erlotinib = compound: C#Cc1cccc(Nc2ncnc3cc(OCCOC)c(OCCOC)cc23)c1 [erlotinib]
In short: (§1)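 K562 cells at 2×10^6 cells/mL were given 10 μM compound for 30 min. Aliquots then went through 3 min of heating across 48°C-58°C, were pooled, and were extracted in PBS with 0.5% NP-40 at 4°C, and the supernatant after 21,000xg for 90 min was quantified by TMTpro 16plex LC-MS/MS with channel sums equalised. Thermal stability relative to control samples, from duplicates, is given as log2 fold change.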

[1] = compound: C/C(=N\NC(=O)C1=CC(=CC=C1)S(=O)(=O)N2CCOCC2)/C3=C(C=CC(=C3)Cl)O
In short: as §1

[2] = compound: C1=CC(=C(C=C1Cl)C2=NC3=NC=CN=C3C(=N2)NC4=CC=NC=C4)F
In short: as §1

[3] = compound: C1=CC(=CC=C1C2=NC3=C(N2)C=C(C=C3)C(=O)N)OC4=CC=C(C=C4)Cl
In short: as §1

[4] = compound: C1=CC2=C(C=CC(=C2)/C=C\3/C(=O)NC(=NCC4=CC=CS4)S3)N=C1
In short: as §1

[5] = compound: C1=CC2=NC=CN=C2C=C1/C=C/3\C(=O)NC(=O)S3
In short: as §1

[6] = compound: C1=CC=C(C=C1)C2=NC(=C(N2)C3=CC=NC=C3)C4=CC(=C(C=C4)Cl)O
In short: as §1

[7] = compound: C1=CC=C2C(=C1)C3=NNC4=CC=CC(=C43)C2=O
In short: as §1

[8] = compound: C1CCN(C1)C(=O)NC2=CC=CC(=C2)NC3=NC=C(C(=N3)NCCC4=CN=CN4)Br
In short: as §1

[9] = compound: C1CN(CCC1(CC2=CC=C(C=C2)Cl)N)C3=NC=NC4=C3C=CN4
In short: as §1

IRAK-1-4 Inhibitor I = compound: C1COCCN1CCN2C3=CC=CC=C3N=C2NC(=O)C4=CC(=CC=C4)[N+](=O)[O-] [IRAK-1-4 Inhibitor I]
In short: as §1

ibrutinib = compound: C=CC(=O)N1CCC[C@@H](n2nc(-c3ccc(Oc4ccccc4)cc3)c3c(N)ncnc32)C1 [ibrutinib]
In short: as §1

[10] = compound: CC(=O)c1cnc2ccc(-c3cc(Cl)c(O)c(Cl)c3)nc2c1N[C@H]1CC[C@H](CN(C)C)CC1
In short: as §1

ralimetinib = compound: CC(C)(C)Cn1c(N)nc2ccc(-c3[nH]c(C(C)(C)C)nc3-c3ccc(F)cc3)nc21 [ralimetinib]
In short: as §1

[11] = compound: CC(C)(O)CC(=O)NCCn1ccc2ncnc(Nc3ccc(Oc4cccc(C(F)(F)F)c4)c(Cl)c3)c21
In short: as §1

[12] = compound: CC(C)C1=C2N=C(C=C(N2N=C1)NCC3=CC=CC=C3)NCCCCCCN
In short: as §1

[13] = compound: CC(C)C[C@@H](C=O)NC(=O)[C@H](CC(C)C)NC(=O)[C@H](CC(C)C)NC(=O)OCc1ccccc1
In short: as §1

pinometostat = compound: CC(C)N(C[C@H]1O[C@@H](n2cnc3c(N)ncnc32)[C@H](O)[C@@H]1O)[C@H]1C[C@@H](CCc2nc3cc(C(C)(C)C)ccc3[nH]2)C1 [pinometostat]
In short: as §1

[14] = compound: CC1=C(C(CC(=O)N1)C2=CC=C(C=C2)C(F)(F)F)C(=O)NC3=C(C=C4C(=C3)C=NN4)F
In short: as §1

[15] = compound: CC1=C(C2=C(C=C1)C(=O)C3=CC=CC=C3N2CCCN)C
In short: as §1

Chain of UniProt O76075 (O76075 whole entry, looked up): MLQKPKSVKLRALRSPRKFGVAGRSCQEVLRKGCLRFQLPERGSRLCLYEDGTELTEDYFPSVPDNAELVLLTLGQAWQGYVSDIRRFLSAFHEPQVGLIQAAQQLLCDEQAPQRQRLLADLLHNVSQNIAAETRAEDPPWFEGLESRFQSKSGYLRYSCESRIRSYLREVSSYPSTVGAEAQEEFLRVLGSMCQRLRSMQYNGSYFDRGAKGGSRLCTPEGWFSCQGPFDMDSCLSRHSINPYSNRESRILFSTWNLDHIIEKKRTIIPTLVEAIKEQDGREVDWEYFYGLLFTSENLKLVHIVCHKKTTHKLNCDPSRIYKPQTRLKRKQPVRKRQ
Chain of UniProt Q13409 (Q13409 whole entry, looked up): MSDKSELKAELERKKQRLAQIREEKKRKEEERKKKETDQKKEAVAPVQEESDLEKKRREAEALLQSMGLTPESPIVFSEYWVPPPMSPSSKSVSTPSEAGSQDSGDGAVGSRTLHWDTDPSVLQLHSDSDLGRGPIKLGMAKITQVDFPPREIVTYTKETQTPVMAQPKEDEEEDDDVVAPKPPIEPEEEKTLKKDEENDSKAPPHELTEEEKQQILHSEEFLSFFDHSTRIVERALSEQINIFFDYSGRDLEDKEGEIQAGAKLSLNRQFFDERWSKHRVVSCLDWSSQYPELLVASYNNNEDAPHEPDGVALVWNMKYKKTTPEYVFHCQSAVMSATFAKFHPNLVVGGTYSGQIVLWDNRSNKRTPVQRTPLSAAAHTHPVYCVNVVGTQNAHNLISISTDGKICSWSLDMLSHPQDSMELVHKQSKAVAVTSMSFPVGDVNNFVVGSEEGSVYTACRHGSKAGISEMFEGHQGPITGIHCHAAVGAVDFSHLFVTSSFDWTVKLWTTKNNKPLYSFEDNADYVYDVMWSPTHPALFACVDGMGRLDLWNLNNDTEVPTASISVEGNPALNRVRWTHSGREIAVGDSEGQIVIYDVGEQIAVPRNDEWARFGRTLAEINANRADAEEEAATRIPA
Chain of UniProt Q5NDL2 (Q5NDL2 whole entry, looked up): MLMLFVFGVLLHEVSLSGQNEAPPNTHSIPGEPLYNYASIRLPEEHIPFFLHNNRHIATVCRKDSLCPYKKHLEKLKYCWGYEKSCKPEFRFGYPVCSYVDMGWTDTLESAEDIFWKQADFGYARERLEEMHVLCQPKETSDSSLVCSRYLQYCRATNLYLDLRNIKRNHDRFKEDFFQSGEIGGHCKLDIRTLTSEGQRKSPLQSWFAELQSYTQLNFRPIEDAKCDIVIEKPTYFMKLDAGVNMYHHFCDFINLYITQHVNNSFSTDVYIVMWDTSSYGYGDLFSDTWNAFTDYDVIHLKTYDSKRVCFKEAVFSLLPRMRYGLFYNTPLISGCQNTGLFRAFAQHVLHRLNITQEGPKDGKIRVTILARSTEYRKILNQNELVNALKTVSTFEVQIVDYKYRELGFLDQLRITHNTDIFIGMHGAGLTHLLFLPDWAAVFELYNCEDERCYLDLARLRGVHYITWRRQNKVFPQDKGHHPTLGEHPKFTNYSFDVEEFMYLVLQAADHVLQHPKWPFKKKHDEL
Chain of UniProt P17844 (P17844 whole entry, looked up): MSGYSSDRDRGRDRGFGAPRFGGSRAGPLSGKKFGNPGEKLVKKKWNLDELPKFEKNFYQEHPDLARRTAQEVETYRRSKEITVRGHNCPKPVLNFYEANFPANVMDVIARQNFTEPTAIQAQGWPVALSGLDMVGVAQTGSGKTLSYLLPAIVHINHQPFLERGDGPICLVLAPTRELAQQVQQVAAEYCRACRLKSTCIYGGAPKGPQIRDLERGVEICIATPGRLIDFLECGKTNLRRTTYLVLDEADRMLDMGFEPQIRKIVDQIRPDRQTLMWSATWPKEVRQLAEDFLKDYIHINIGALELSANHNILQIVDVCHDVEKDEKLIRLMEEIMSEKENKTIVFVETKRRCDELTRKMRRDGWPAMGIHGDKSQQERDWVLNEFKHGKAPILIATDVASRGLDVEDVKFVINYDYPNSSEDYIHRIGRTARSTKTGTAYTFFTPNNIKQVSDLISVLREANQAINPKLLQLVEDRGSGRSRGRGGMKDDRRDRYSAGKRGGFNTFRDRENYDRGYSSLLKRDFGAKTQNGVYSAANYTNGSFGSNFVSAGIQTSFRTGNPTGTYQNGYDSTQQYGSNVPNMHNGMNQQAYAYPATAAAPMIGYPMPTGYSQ
Chain of UniProt Q9UER7 (Q9UER7 whole entry, looked up): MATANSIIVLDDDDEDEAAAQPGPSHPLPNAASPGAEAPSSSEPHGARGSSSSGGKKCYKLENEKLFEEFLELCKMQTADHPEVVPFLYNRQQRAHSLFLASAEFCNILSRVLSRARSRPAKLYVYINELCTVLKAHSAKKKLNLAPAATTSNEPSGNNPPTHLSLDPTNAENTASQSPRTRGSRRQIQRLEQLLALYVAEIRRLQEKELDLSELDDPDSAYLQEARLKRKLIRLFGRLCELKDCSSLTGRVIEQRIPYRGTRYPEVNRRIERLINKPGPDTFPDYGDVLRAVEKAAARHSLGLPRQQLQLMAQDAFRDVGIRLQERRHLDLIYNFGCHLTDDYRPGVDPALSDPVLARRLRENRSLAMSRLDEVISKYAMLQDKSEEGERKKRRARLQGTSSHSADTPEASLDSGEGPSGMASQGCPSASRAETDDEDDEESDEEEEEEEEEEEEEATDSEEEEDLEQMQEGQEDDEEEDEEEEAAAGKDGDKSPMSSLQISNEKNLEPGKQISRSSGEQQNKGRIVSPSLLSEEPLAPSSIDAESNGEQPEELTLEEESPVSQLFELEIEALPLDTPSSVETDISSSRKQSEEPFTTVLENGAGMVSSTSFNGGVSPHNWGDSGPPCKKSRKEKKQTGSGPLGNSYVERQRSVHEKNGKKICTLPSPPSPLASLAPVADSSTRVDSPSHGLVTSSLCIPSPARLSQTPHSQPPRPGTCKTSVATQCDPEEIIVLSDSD
Chain of UniProt Q8N128 (Q8N128 whole entry, looked up): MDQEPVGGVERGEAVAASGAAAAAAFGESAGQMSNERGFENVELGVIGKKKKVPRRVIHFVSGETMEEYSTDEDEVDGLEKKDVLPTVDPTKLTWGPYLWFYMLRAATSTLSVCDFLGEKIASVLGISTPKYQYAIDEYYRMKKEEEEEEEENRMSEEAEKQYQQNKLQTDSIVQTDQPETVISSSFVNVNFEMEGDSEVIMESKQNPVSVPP
Chain of UniProt P18146 (P18146 whole entry, looked up): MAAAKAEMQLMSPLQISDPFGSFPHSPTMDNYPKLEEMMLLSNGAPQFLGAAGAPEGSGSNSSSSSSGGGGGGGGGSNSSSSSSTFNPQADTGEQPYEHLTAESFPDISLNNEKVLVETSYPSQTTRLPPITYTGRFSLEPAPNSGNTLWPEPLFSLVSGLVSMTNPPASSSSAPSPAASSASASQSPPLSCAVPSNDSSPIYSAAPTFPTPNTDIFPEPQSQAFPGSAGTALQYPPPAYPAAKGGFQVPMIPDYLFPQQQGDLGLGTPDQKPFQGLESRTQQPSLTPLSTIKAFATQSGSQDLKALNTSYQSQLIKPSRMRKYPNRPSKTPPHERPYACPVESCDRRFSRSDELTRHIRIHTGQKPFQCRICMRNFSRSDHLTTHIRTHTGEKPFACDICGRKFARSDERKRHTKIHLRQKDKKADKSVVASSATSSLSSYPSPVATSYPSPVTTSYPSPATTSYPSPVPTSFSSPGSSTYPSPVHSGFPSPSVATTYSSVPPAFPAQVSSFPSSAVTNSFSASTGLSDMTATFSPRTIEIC
Chain of UniProt P32519 (P32519 whole entry, looked up): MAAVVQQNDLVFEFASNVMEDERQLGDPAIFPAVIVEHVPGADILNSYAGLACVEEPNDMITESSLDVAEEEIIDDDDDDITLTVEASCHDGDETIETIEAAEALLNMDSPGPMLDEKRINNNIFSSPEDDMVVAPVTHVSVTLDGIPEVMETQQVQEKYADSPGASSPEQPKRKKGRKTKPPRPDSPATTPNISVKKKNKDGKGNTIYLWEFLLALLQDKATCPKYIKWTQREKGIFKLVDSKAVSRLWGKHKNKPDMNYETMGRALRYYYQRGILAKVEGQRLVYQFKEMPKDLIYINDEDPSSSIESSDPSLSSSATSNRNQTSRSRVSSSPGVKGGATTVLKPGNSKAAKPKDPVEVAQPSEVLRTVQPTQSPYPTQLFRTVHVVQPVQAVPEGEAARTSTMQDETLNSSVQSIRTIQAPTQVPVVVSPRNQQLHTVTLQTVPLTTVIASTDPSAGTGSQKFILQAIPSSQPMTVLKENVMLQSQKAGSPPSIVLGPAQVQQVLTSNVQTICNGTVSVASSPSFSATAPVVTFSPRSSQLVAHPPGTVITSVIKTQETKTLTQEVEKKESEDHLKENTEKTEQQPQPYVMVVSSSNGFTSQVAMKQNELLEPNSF

Row | Target | log2 fold change (erlotinib) | log2 fold change [1] | log2 fold change [2] | log2 fold change [3] | log2 fold change [4] | log2 fold change [5] | log2 fold change [6] | log2 fold change [7] | log2 fold change [8] | log2 fold change [9] | log2 fold change (IRAK-1-4 Inhibitor I) | log2 fold change (ibrutinib) | log2 fold change [10] | log2 fold change (ralimetinib) | log2 fold change [11] | log2 fold change [12] | log2 fold change [13] | log2 fold change (pinometostat) | log2 fold change [14] | log2 fold change [15]
1 | DDX5 (UniProt P17844) | 0.13 | 0.101 | 0.072 | 0 | -0.003 | -0.046 | 0.059 | -0.032 | -0.061 | -0.127 | -0.114 | 0.002 | -0.358 (active) | -0.024 | -0.189 | -0.12 | 0.069 | 0.017 | -0.067 | 0.072
2 | ELF1 (UniProt P32519) | -0.016 | -0.052 | 0.068 | 0.028 | -0.003 | – | 0.082 | -0.091 | 0.013 | -0.092 | -0.12 | – | 0.143 | 0.186 | -0.567 (active) | -0.072 | -0.076 | 0.053 | -0.22 | -0.473
3 | DYNC1I2 isoform 2 (UniProt Q13409) | 0.018 | 0.155 | 0.057 | -0.056 | -0.202 | -0.013 | 0.17 | 0.057 | -0.062 | 0.029 | 0.012 | 0.126 | 0.106 | 0.055 | -0.133 | -0.105 | 0.154 | 0.023 | – | -0.05
4 | EOGT (UniProt Q5NDL2) | -0.058 | -0.018 | -0.032 | 0.002 | -0.026 | -0.016 | -0.032 | 0.032 | 0.004 | 0.04 | -0.002 | 0.005 | 0.006 | -0.036 | 0.016 | -0.024 | 0.026 | 0.075 | 0.002 | 0.003
5 | FAM177A1 isoform 2 (UniProt Q8N128) | 0.048 | 0.042 | 0.038 | 0.023 | 0.036 | 0.02 | 0.024 | -0.037 | 0.109 | 0.044 | 0.042 | 0.038 | 0.033 | 0 | -0.242 | -0.245 | 0.029 | 0.081 | 0.062 | -0.019
6 | EGR1 (UniProt P18146) | -0.105 | 0.001 | 0.071 | 0.176 | 0.208 | 0.088 | -0.28 | -0.474 | 0.118 | -0.121 | – | 0 | -1.07 (active) | 0.042 | 0.044 | -0.452 | 0.153 | – | 0.188 | -0.472
7 | DAXX (UniProt Q9UER7) | 0.212 | -0.662 (active) | – | 0.037 | 0.072 | 0.012 | 0.055 | 0.009 | -0.148 | 0.224 | 0.13 | 0.091 | 0.008 | 0.218 | – | 0.243 | 0.088 | -0.049 | 0.078 | 0.078
8 | DFFB (UniProt O76075) | -0.015 | 0.103 | 0.022 | 0.035 | 0.101 | 0.016 | 0.037 | -0.005 | -0.305 (active) | -0.039 | -0.002 | -0.047 | 0.011 | 0.005 | -0.148 | 0.066 | 0.045 | 0.008 | -0.052 | 0.009
